Data published in PubChem BioAssay.
A number with no mark means an inactive call. No rule for the calls is given here.

Tested on: Aerobactin synthetase IucA (Klebsiella pneumoniae hvKP1)
Experiment: IucA enzyme inhibition, primary screen, biochemical, Spectrum library (AID 1346200);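 also: 100% = wells without compound and 0% = wells lacking enzyme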
Conditions: malachite green pyrophosphate, A620, at 8 µM, stronger effect = lower value

In order of falling activity remaining:
1. O=C1c2ccc(O)c(O)c2C(=O)c2c(O)ccc(O)c21  125%
2. Nc1c2ccccc2nc2ccccc12  118%
3. COc1ccc2c(c1)OCC(Cc1ccc(OC)c(O)c1)C2=O (stereo not given)  115%
4. CCCCCC/C=C\CCCCCCCc1cccc(O)c1C(=O)O  112%
5. COc1ccc(CC(=O)c2ccc(O)cc2O)cc1  111%
6. CCCCc1nc(Cl)c(CO)n1Cc1ccc(-c2ccccc2-c2nn[nH]n2)cc1  110%
7. Cc1cc(-c2ccccc2)nnc1NCCN1CCOCC1  110%
8. CC1(C)C2C[C@@H](O)[C@]3(C)C(CC[C@@]4(C)[C@H](c5ccoc5)OC(=O)C5OC543)[C@@]2(C)C(=O)C[C@H]1O (stereo not given in full)  108%
9. NC(=NCCC[C@H](N)C(=O)O)NC(CCC(=O)O)C(=O)O (stereo not given in full)  107%
10. O=c1cc(-c2ccc(O)cc2)oc2cc(O)ccc12  102%
11. N[C@@H]1[C@@H](O[C@@H]2O[C@H](C(=O)O)[C@@H](O)[C@H](O)[C@H]2O)[C@@H](O)[C@@H](CO)O[C@@H]1O  100%
12. COC(=O)c1c(C)cc(OC)cc1O  98.9%
13. CO[C@@]1(NC(=O)CSCC#N)C(=O)N2C(C(=O)O)=C(CSc3nnnn3C)CSC21 (stereo not given in full)  98.6%
14. CC(=O)O[C@]1(C(C)=O)CCC2C3C=C(C)C4=CC(=O)CCC4(C)C3CCC21C (stereo not given in full)  98%
15. CC1(C)CC2C1CC[C@]1(C)CCC3C(C(=O)O)CC(=O)O[C@@]32C1 (stereo not given in full)  92.5%
